Test results: PubChem BioAssay (NCATS)
Inconclusive results are not listed. Calls of active or inactive are those of the source. Calls follow the shape of the dose curve; as a rule, active = well fitted inhibition curve with a large enough effect; inconclusive = small, poorly fitted or top-dose-only effect; inactive = flat fitted curve, though single readings scatter.

Columns and labels:
Experiment in all cases: Cytotoxic Profiling of Annotated Libraries Using Quantitative High-Throughput Screening (AID 1296008); also: nearly all actives have a fitted effect of over 60% in size
Details in all cases: Five cell lines viability, CellTiter-Glo ATP luminescence, 48-72 h; max response: hits give low values
CRL-7250 = system: CRL-7250
Outline: (§1)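 Cells exposed to compounds for 48 or 72 hr at 37 degrees Celsius. Viability read as ATP-coupled luminescence with CellTiter-Glo after 10 min at room temperature.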

HEK293 = system: HEK293
Outline: as §1

HaCat = system: HaCat
Outline: as §1

KB-3-1 = system: KB-3-1
Outline: as §1

NIH3T3 = system: NIH3T3
Outline: as §1

Measured: max response
% is scaled to controls: 0 for no effect and ±100 for the full control effect.

O=C(C[C@@H]1C(C(=O)O)=CO[C@@H](O[C@@H]2O[C@H](CO)[C@@H](O)[C@H](O)[C@H]2O)/C1=C\CO)OCCc1ccc(O)cc1
inactive: CRL-7250 1.31% | HEK293 1.44% | HaCat -0.66% | KB-3-1 | NIH3T3

C=C1CCC2C(C)(C)CC(O)CC2(C)C1CCC(C)CCOC(=O)CCC(=O)O (stereo not given)
inactive: CRL-7250 -28.7% | HEK293 -12.9% | HaCat -1.5% | KB-3-1 -6.16% | NIH3T3

CCC(C)/C=C(C)/C=C/C1=CC2=CC(=O)C(C)(O)C(OC(C)=O)C2CO1 (stereo not given)
inactive: CRL-7250 | HEK293 -22.7% | HaCat 4.74% | KB-3-1 -4.84% | NIH3T3

CC(C)(OC1OC(CO)C(O)C(O)C1O)C1CCC(O)(CO)C2CC(=O)C(C)(O)C2C1 (stereo not given)
inactive: CRL-7250 | HEK293 -8.37% | HaCat 0.066% | KB-3-1 2.59% | NIH3T3

CC1CC=C2C1CC1(O)C(=O)CC2(C)C1(C)CO (stereo not given)
inactive: CRL-7250 | HEK293 -7.63% | HaCat 4.08% | KB-3-1 | NIH3T3

COc1cc(C[C@@]2(O)CO[C@@H](c3ccc(O[C@@H]4O[C@H](CO)[C@@H](O)[C@H](O)[C@H]4O)c(OC)c3)[C@H]2CO)ccc1O
inactive: CRL-7250 -6.96% | HEK293 0.509% | HaCat -8.64% | KB-3-1 1.94% | NIH3T3

Cc1ccc2[nH]c(=O)c(C3=NN(C(=O)CCC(=O)O)C(c4ccc(Br)cc4)C3)c(-c3ccccc3)c2c1 (stereo not given)
inactive: CRL-7250 0.735% | HEK293 1.24% | HaCat -0.37% | KB-3-1 4.72% | NIH3T3

CC(C)CC(=O)OC[C@@]1(O)C[C@@]23CC[C@H]4[C@@](C)(CCC[C@@]4(C)C(=O)O)[C@@H]2CC[C@@H]1C3
inactive: CRL-7250 | HEK293 1.06% | HaCat -4.56% | KB-3-1 4.98% | NIH3T3

COc1ccc(/C=C/C(=O)O[C@@H]2[C@@H](OC(C)=O)[C@@H](OC(C)=O)[C@H](O[C@H]3[C@@H]4C=CO[C@@H](O[C@@H]5O[C@H](CO)[C@@H](O)[C@H](O)[C@H]5O)[C@@H]4[C@@]4(CO)O[C@@H]34)O[C@H]2C)cc1
inactive: CRL-7250 | HEK293 -1.95% | HaCat 0.723% | KB-3-1 2.76% | NIH3T3

CC(C)c1ccc2c(c1)[C@H](O)CC1[C@@](C)(C(=O)O)CCC[C@]21C (stereo not given in full)
inactive: CRL-7250 -0.592% | HEK293 -18.5% | HaCat -16.8% | KB-3-1 -0.988% | NIH3T3

C[C@@H]1O[C@@H](O[C@H]2[C@H](OC(=O)[C@]34CCC(C)(C)C[C@H]3C3=CCC5[C@@]6(C)C[C@@H](O)[C@@H](O[C@@H]7O[C@H](CO)[C@@H](O)[C@H](O)[C@H]7O)[C@@](C)(CO)C6[C@H](O)C[C@@]5(C)[C@]3(C)CC4)OC[C@H](O)[C@@H]2O)[C@H](O)[C@H](O[C@@H]2OC[C@](O)(CO)[C@H]2O)[C@H]1O[C@@H]1OC[C@@H](O)[C@H](O[C@H]2O[C@H](C)[C@@H](O)[C@H](O)[C@@H]2O)[C@H]1O (stereo not given in full)
inactive: CRL-7250 | HEK293 4.64% | HaCat 2.54% | KB-3-1 | NIH3T3

COc1cccc(OC)c1-c1nc(C(=O)N[C@@H](CC(C)C)C(=O)O)cn1-c1ccnc2cc(Cl)ccc12
inactive: CRL-7250 | HEK293 -12.4% | HaCat 3.78% | KB-3-1 | NIH3T3

CN1CCc2cc(Cl)c(O)cc2[C@@H](c2cccc3c2OCC3)C1
inactive: CRL-7250 | HEK293 -11.4% | HaCat -1.65% | KB-3-1 -4.72% | NIH3T3

CN1CCN(c2nc(-c3ccc(C(=O)NC4(C(=O)NCC#N)CCCCC4)cc3)cs2)CC1
inactive: CRL-7250 2.74% | HEK293 -8.37% | HaCat 1.43% | KB-3-1 -9.9% | NIH3T3

COc1cc2c(cc1OC)N1C(=O)C[C@@]34C=CC[N@+]5([O-])CC[C@H]2[C@H](CC3)[C@@]145
inactive: CRL-7250 -5.36% | HEK293 -9.63% | HaCat -4.24% | KB-3-1 1.95% | NIH3T3

O=C(/C=C/c1ccc(O)c(O)c1)O[C@H]1[C@H](OC2CCCCC2O)O[C@H](CO)[C@@H](O)[C@@H]1O (stereo not given in full)
inactive: CRL-7250 -3.22% | HEK293 -0.453% | HaCat -16.7% | KB-3-1 -3.21% | NIH3T3

Cc1onc(-c2c(Cl)cccc2Cl)c1CC(=O)NCc1ccc(OCC(F)(F)F)nc1
inactive: CRL-7250 0.479% | HEK293 -15.1% | HaCat 1.93% | KB-3-1 | NIH3T3

COc1ccc(-n2c(=O)[nH]c3cc(C(=O)NCc4ccc(Cl)cc4)sc3c2=O)nc1OC
inactive: CRL-7250 1.31% | HEK293 2.86% | HaCat -5.79% | KB-3-1 2.11% | NIH3T3

CCCN1CCC[C@@H](c2cccc(S(C)(=O)=O)c2)C1
inactive: CRL-7250 -1.62% | HEK293 -20.6% | HaCat -5% | KB-3-1 -6.47% | NIH3T3

C/C=C(\C)C(=O)OC[C@H]1O[C@@H](O[C@H]2[C@@H](O[C@H]3O[C@H](COC(=O)/C(C)=C/C)[C@@H](O)[C@H](O)[C@H]3O[C@@H]3O[C@H](COC(=O)/C(C)=C/C)[C@@H](O)[C@H](OC(=O)/C(C)=C/C)[C@H]3O)O[C@H](COC(=O)/C(C)=C/C)[C@@H](O)[C@@H]2O)[C@H](O)[C@@H](O)[C@@H]1O
inactive: CRL-7250 -1.79% | HEK293 -2.95% | HaCat -1.65% | KB-3-1 7.25% | NIH3T3

CC1(C)CC[C@]2(C(=O)O[C@@H]3O[C@H](CO)[C@@H](O)[C@H](O)[C@H]3O)CC[C@]3(C)C(=CCC4[C@@]5(C)C[C@@H](O)[C@H](O)[C@@](C)(CO)C5[C@H](O)C[C@]43C)C2[C@@H]1O (stereo not given in full)
inactive: CRL-7250 | HEK293 -12.5% | HaCat 1.4% | KB-3-1 | NIH3T3

C=C(C)[C@@H]1CC[C@]2(CO)CC[C@]3(C)[C@H](CC[C@@H]4[C@@]5(C)CC[C@H](O)C(C)(C)[C@@H]5CC[C@]43C)[C@@H]12
inactive: CRL-7250 1.98% | HEK293 3.79% | HaCat 2.42% | KB-3-1 | NIH3T3

CN(C)CC(c1ccc(O)cc1)C1(O)CCCCC1 (stereo not given)
inactive: CRL-7250 2.79% | HEK293 2.78% | HaCat -0.565% | KB-3-1 | NIH3T3

CC(C)=CCC(O)[C@](C)(O)C1[C@H](O)C[C@@]2(C)C3CC=C4C(C[C@H](O)[C@@H](O[C@@H]5O[C@H](CO)[C@@H](O)[C@H](O)[C@H]5O)C4(C)C)[C@]3(C)C(=O)C[C@]12C (stereo not given in full)
inactive: CRL-7250 4.58% | HEK293 -6.78% | HaCat -8.01% | KB-3-1 | NIH3T3

CC[C@H]1OC(=O)[C@H](C)[C@@H](O[C@H]2C[C@@](C)(OC)[C@@H](O)[C@H](C)O2)C(C)[C@@H](O[C@@H]2O[C@H](C)C[C@H](N(C)C)[C@H]2O)[C@](C)(O)C[C@@H](C)CN(C)[C@H](C)[C@@H](O)[C@]1(C)O (stereo not given in full)
inactive: CRL-7250 -0.571% | HEK293 1.9% | HaCat -11.4% | KB-3-1 -2.18% | NIH3T3

Cc1ccc(Cl)cc1N(CC(=O)Nc1c(F)cccc1F)S(C)(=O)=O
inactive: CRL-7250 -3.38% | HEK293 -7.88% | HaCat -2.84% | KB-3-1 5.59% | NIH3T3

O=C(OC[C@H]1O[C@@H](Oc2ccccc2COC(=O)C2(O)C=CCCC2O)[C@H](O)[C@@H](O)[C@@H]1O)c1ccccc1 (stereo not given in full)
inactive: CRL-7250 | HEK293 -3.05% | HaCat 3.77% | KB-3-1 1.49% | NIH3T3

O=C(O)c1ccnc2cc(C(OCC3CCC(F)(F)CC3)c3ccccc3Cl)[nH]c12 (stereo not given)
inactive: CRL-7250 2.57% | HEK293 4.55% | HaCat -20.6% | KB-3-1 8.39% | NIH3T3

COC(=O)c1ccc(OC)cc1O[C@@H]1O[C@H](CO[C@@H]2OC[C@@H](O)[C@H](O)[C@H]2O)[C@@H](O)[C@H](O)[C@H]1O
inactive: CRL-7250 -0.542% | HEK293 -1.51% | HaCat -6.53% | KB-3-1 | NIH3T3

Cc1nnc(-c2sc(NC(=O)[C@H](C(C)C)n3c(=O)[nH]c4ccccc4c3=O)nc2C)o1
inactive: CRL-7250 -59.8% | HEK293 -6.7% | HaCat -23.8% | KB-3-1 8.7% | NIH3T3

CC(/C=C/C=C(\C)C(=O)O[C@@H]1O[C@H](CO[C@@H]2O[C@H](CO)[C@@H](O)[C@H](O)[C@H]2O)[C@@H](O)[C@H](O)[C@H]1O)=C\C=C\C=C(C)\C=C\C=C(/C)C(=O)O[C@@H]1C[C@](O)(C(=O)O)C[C@@H](O)[C@H]1OC(=O)/C=C/c1ccc(O)c(O)c1
inactive: CRL-7250 -12.4% | HEK293 2.1% | HaCat 1.58% | KB-3-1 5.86% | NIH3T3

CNc1nc(Cc2ccccc2)nc2c1CCNC[C@@H]2C
inactive: CRL-7250 -3.14% | HEK293 -0.288% | HaCat -17.6% | KB-3-1 -9.65% | NIH3T3

COC(=O)[C@]1(C)CCC[C@@]2(C)[C@@H]3CC[C@@H]4C[C@@]3(CC[C@@H]21)C[C@H]4C(=O)O
inactive: CRL-7250 -6.63% | HEK293 0.134% | HaCat 0.436% | KB-3-1 9.78% | NIH3T3

CC(=O)O[C@@H]1C(=O)C(C)=C(CCC(C)CC(=O)O)[C@@]2(C)CCCC(C)(C)C12 (stereo not given in full)
inactive: CRL-7250 | HEK293 0.534% | HaCat -6.8% | KB-3-1 -5.14% | NIH3T3

O=C(Nc1cc(-c2ccccc2)nn1-c1ccccc1)c1ccc([N+](=O)[O-])cc1
inactive: CRL-7250 -6.57% | HEK293 -12.1% | HaCat 1.9% | KB-3-1 -7.82% | NIH3T3

COC(=O)C1=COC(O[C@@H]2O[C@H](CO)[C@@H](O)[C@H](O)[C@H]2O)C2C(C)C(=O)CC12 (stereo not given in full)
inactive: CRL-7250 -2.22% | HEK293 -2% | HaCat -11.3% | KB-3-1 2.31% | NIH3T3

CC1(C)CC[C@]2(C(=O)O[C@@H]3O[C@H](CO[C@@H]4O[C@H](CO)[C@@H](O)[C@H](O)[C@H]4O)[C@@H](O)[C@H](O[C@@H]4O[C@H](CO)[C@@H](O)[C@H](O)[C@H]4O)[C@H]3O)[C@H](O)C[C@]3(C)C(=CCC4[C@@]5(C)CC[C@H](O[C@@H]6OC[C@@H](O)[C@H](O)[C@H]6O)[C@@](C)(C(=O)O)C5CC[C@]43C)[C@@H]2C1 (stereo not given in full)
inactive: CRL-7250 -2.05% | HEK293 -13.5% | HaCat -5.99% | KB-3-1 2.29% | NIH3T3

COc1cc(/C=C/C(=O)O[C@@H]2C[C@@](O)(C(=O)O)C[C@@H](O)[C@@H]2O)ccc1O
inactive: CRL-7250 -0.566% | HEK293 0.393% | HaCat -12% | KB-3-1 0.239% | NIH3T3

CCN=C1N[C@@H]2[C@@H](O)[C@H](O)[C@@H](CO)O[C@@H]2S1
inactive: CRL-7250 3.4% | HEK293 -6.92% | HaCat 2.86% | KB-3-1 6.7% | NIH3T3

C[C@]12CCC[C@](C)(C(=O)O)C1CCC13CC(CO)C(CCC12)C3 (stereo not given in full)
inactive: CRL-7250 -1.66% | HEK293 2.28% | HaCat -11.1% | KB-3-1 8.03% | NIH3T3
